# Screening data from PubChem.
# IP6K1 inhibitor: Primary qHTS assay for small molecule inhibitors of Inositol hexaphosphate kinase 1 (IP6K1) | Inositol hexakisphosphate kinase 1 (Homo sapiens), Q92551 | IP6K1 kinase, ADP-Glo luminescence, 2 h; hits give low values | activity change, % (series mostly up to about 58 µM) | hit rate 0.81% among 140,000; in the data active means activity change below about -25%; further: on the % scale 0 is the no-effect control and ±100 the full control effect
#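 ADP-Glo luminescence measures ADP made by human IP6K1 during a 2 h RT reaction with ATP/IP6 (mix at 1.3 mM/130 uM); top library doses 57.5 and 19.1 uM final.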
# SNCA expr inhib: Primary qHTS assay for inhibitors of alpha-synuclein gene (SNCA) expression; HEK-293 SNCA-luciferase knock-in, luminescence, 24 h; Potency, µM (highest dose often 57.2 µM), without a hit: top-dose activity change, negative = inhibition, most hits filed as inhibitors; hit rate 0.17% among 140,000; AID 1671194, 2021;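 further: potency means the concentration at half of the fitted maximal effect; plate controls were DMSO cells for no effect and cell-free wells for full effect; nearly all actives have a fitted effect of over 45% in size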
# KDM5B inh: Primary screen for KDM5B Histone Demethylases FDH-coupled qHTS; Lysine-specific demethylase 5B (Homo sapiens), Q9UGL1; Potency, µM (top dose mostly 57.7 µM), usual class: inhibitors; AID 1347165, 2019; KDM5B demethylase, FDH-coupled NADH fluorescence (FDH is formaldehyde dehydrogenase); hit rate 2.6% among 220,000; further: potency means the concentration at half of the fitted maximal effect; 0% is about no effect; nearly all actives have a fitted effect of over 70% in size
# Target sequence (Q9UGL1 whole entry, looked up): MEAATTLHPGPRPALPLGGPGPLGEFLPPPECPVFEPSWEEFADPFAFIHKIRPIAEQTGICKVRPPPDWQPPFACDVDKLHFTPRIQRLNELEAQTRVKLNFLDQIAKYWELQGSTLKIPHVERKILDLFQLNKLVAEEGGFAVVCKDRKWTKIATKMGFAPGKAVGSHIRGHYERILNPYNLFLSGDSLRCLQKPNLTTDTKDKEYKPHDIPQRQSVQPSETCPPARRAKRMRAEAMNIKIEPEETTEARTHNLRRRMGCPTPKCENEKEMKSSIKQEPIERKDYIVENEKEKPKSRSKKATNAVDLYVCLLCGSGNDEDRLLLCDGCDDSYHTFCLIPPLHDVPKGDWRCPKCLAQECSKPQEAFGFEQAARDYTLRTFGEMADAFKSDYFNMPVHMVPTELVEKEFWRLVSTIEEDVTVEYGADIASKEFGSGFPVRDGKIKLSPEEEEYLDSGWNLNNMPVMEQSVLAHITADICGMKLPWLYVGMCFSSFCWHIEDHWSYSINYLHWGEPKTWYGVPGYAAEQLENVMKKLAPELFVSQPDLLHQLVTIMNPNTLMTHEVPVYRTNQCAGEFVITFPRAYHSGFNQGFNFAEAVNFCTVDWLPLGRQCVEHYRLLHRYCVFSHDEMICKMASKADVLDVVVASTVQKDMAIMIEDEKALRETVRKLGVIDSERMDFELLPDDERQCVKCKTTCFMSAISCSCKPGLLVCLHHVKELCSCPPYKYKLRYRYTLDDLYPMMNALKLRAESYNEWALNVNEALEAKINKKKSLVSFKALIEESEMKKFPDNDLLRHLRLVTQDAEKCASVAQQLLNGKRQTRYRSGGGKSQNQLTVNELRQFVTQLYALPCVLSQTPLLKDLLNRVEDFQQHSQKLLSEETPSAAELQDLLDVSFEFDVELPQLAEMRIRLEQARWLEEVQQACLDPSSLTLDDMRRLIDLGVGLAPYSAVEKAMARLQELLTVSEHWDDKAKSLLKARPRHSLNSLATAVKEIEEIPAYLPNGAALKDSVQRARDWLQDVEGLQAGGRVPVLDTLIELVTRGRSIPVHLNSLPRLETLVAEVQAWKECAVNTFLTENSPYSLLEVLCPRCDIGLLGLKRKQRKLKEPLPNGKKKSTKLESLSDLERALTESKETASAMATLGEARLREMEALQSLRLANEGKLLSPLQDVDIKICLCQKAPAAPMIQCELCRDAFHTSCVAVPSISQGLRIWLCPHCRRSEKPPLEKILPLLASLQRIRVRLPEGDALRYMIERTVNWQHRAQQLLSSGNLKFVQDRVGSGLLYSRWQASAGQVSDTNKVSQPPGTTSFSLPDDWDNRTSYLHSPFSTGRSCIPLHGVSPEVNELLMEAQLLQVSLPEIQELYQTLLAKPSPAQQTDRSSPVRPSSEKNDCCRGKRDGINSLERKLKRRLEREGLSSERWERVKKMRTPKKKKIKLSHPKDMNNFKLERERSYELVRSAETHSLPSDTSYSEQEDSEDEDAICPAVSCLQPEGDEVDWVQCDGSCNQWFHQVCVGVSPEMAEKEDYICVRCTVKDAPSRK
#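 qHTS format, multiple compound concentrations. Buffer 50 mM HEPES pH 7.5/0.01% Tween-20; 200 nM KDM5BΔAP final; 10 min compound preincubation; substrate-mix levels 12.5 µM peptide, 25 µM α-KG, 0.25 mM NAD⁺; 30 min RT; ΔRFU.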
# HEK293 viab: GF-AFC viability counterscreen for inhibitors of alpha-synuclein gene (SNCA) expression. Potency, µM (top dose mostly 57.1 µM), inactives show top-dose activity change, negative = cytotoxicity, most hits filed as cytotoxic. HEK-293-SNCA-luc viability, GF-AFC fluorescence, 24 h. hit rate 0.12% among 150,000;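 further: potency means the concentration at half of the fitted maximal effect; 0% = DMSO-treated cells and -100% = medium-only wells without cells; nearly all actives have a fitted effect of over 30% in size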
#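 Cytotoxicity counterscreen: after 24 h compound treatment of genome-edited SNCA-luciferase HEK-293 cells, live-cell protease substrate GF-AFC read by fluorescence after 30 min; activity scaled between DMSO (0%) and medium-only (-100%), curves Hill-fitted.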
# An asterisk follows results filed as active; i = inactive; ? = inconclusive; · = not tested or not shown; [ ] = another dose, or the depositor's remark. Rows were chosen to be rich in hits. Some 3% of all compounds tested hit in one or more screens of this group. Unless noted, the call rests on the fitted dose curve; in most records, active means well fitted curve in the direction sought with a large enough effect; inconclusive means small, poorly fitted or top-dose-only effect, or another doubt; inactive means no such curve, though single readings can be large; an effect the other way counts as inactive or inconclusive.
SMILES,IP6K1 inhibitor,SNCA expr inhib,KDM5B inh,HEK293 viab
CC(=O)c1ccc(N2CCN(c3ccc(NC(=O)c4ccc(F)cc4)cc3C(=O)O)CC2)cc1,0,8%,i,5%
O=C1NC2(CCN(Cc3ccsc3)CC2)COc2ccccc21,13,-3%[87.6 µM],?,6%[87.6 µM]
CNC(=O)C1(C)CN(Cc2ccccc2)Cc2ccc(N3CCOCC3)nc21 (stereo not given),2,-1%[87.6 µM],35µM*,-6%[87.6 µM]
COc1ccc(-c2nc3c(c(=O)[nH]2)CCN(C(=O)Nc2cc(F)cc(F)c2)C3)cc1,0,?,18µM*,3%
N#Cc1cccc(C(=O)NCc2nnc3ccc(-c4ccc(F)cc4)nn23)c1,13,-8%,28µM*,-15%
CSc1ccc(-c2cccc(CN3CCC(NC(=O)c4ccc(C(F)(F)F)cc4)CC3)c2)cc1,5,·,·,·
CC(=O)Nc1ccc(-c2c(-c3cccc(C)c3)nn(-c3ccc(F)cc3)c2OC(C)=O)cc1,-4,-29%,25µM*,9%
COc1ccccc1C(=O)NCc1nnc2cc(-c3nc(C4CC4)no3)ccn12,7,-20%,28µM*,-8%
O=C(Nc1ccc(F)cc1)c1ccc2c(c1)OCCN(C1CCC1)C2,-4,57%[87.6 µM],32µM*,-16%[87.6 µM]
O=C(c1ccn2nccc2c1)N1CCOCC1,1,58%[87.6 µM],32µM*,-20%[87.6 µM]
O=C(Cc1ccc(F)cc1)N1CCCN(CCc2ccccc2)c2ccccc21,27,-16%,·,-3%
O=C(NCc1nnc2n1C(C(=O)O)CC2)c1ccc(F)cc1 (stereo not given),4,2%,45µM*,1%
CCOc1ccc(S(=O)(=O)Nc2ccc3c(c2)CCCN3S(=O)(=O)c2ccc(C)cc2)cc1,-8,-27%,i,-12%
COc1cc(C(=O)Nc2ccc3nn(-c4ccc(F)cc4)nc3c2)cc(OC)c1OC,-6,-2%,i,3%
CCc1ccc(NC(=O)C2CC(=O)N(c3n[nH]c4cccc(F)c34)C2)cc1 (stereo not given),-4,-4%,35µM*,12%
Cn1ncc2c(C(=O)NCc3cccc(Cl)c3)cc(-c3ccsc3)nc21,5,-12%,·,-2%
COc1ccccc1-c1ccc(C(=O)N2CCC(C(=O)NC3CCCC3)CC2)cc1,5,-7%,·,3%[12.5 µM]
Cn1ccnc1-c1ccc(N2CC[C@@]3(O)CCN(S(C)(=O)=O)C[C@H]3C2)nn1,7,61%,32µM*,-13%
CN(C)S(=O)(=O)N(CC(=O)N1CCN(c2ccccc2)CC1)c1ccc(F)cc1,·,·,i,·
COCC(=O)Nc1ccc(-c2c(CC(C)C)nn(-c3ccccc3)c2OC(C)=O)cc1,-2,1%,i,-4%
Cc1ccccc1CC(=O)NCc1nnc2cc(-c3nc(C4CC4)no3)ccn12,-7,114%,28µM*,?
N#CCSc1ccccc1C(=O)Nc1ccc2c(c1)CCC2,·,·,i,·
Cc1cccc2ncc(C(=O)NCc3cc4n(n3)CCCNC4)c(=O)n12,13,-9%,28µM*,-1%
O=C(CCc1nc(-c2ccccc2)c(-c2ccccc2)o1)N1CCN(C(=O)C2CC2)CC1,·,·,i,·
CNCCN1C(=O)CC[C@H]2CN(c3ncc(Cl)cc3F)CC[C@H]21,11,-23%,25µM*,13%
SMILES,IP6K1 inhibitor,SNCA expr inhib,KDM5B inh,HEK293 viab
CCS(=O)(=O)c1ncc(Cl)c(C(=O)NCc2ccc(OC)cc2)n1,-2,22µM*,i,?
O=C(NCc1ccccc1)c1ccc2nnc(Cc3ccco3)n2c1,-14,-1%,·,6%
COc1ccc2c(c1)cc(C(=O)N1Cc3[nH]cnc3CC1C(=O)O)n2C (stereo not given),-2,-1%,18µM*,1%
COc1ccccc1NS(=O)(=O)c1cc(C(=O)N2CCc3sccc3C2)ccc1C,·,·,i,·
COc1ccccc1-c1cccc(C(=O)N2CCN(C(=O)Nc3ccccc3)CC2)c1,4,2%,·,6%[12.5 µM]
CC(C)Cn1c(SCC(=O)Nc2ccc(Cl)cn2)nc2ccccc21,·,·,i,·
CCCC(=O)N1Cc2ccccc2CC2(CCCN(Cc3ccccc3)C2)C1 (stereo not given),0,?,i,?
COc1ccccc1-c1ccc(CN2CCCCC2C(=O)N(C)C)cc1 (stereo not given),11,·,·,·
O=c1ncn(Cc2ccccc2)c2ccc(-c3ccc(F)cc3)nc12,13,52%[87.6 µM],35µM*,10%[87.6 µM]
COc1ccccc1-c1nc2nccc(-c3cc(OC)c(OC)c(OC)c3)n2n1,7,32%,25µM*,6%
COc1ccc(OCC2(C)COc3ccc(C(=O)Nc4ccc(OC)nc4)cc3N2)cc1 (stereo not given),3,?,40µM*,?
Cc1nn2c(c1-c1ccccc1C(N)=O)N(CCCc1ccccc1)CCC2,12,1.4µM*,32µM*,?
CCn1c(CO)nnc1C1CC(NC(=O)c2oc3cc(OC)ccc3c2C)C1 (stereo not given),94,5%,28µM*,7%
Fc1ccccc1CNc1cc(Cl)nc2ccnn12,9,-13%[87.6 µM],i,12%[87.6 µM]
CN1Cc2ccc(NCc3ccccc3)nc2C(C)(C(=O)Nc2ccccc2)C1 (stereo not given),20,?,28µM*,?
CNC(=O)CCn1ncc2cc(OCc3ccccc3-c3ccc(F)c(Cl)c3)ccc21,-2,?,?,?
CN(C)c1ccc(-c2nnnn2[C@H]2CO[C@H]3[C@@H]2OC[C@@H]3NS(=O)(=O)c2ccc3ccccc3c2)cc1,6,-5%,22µM*,0%
O=C(NCc1ccccc1)c1nc2c(o1)CCN(Cc1ccc(F)c(Cl)c1)CC2,2,-25%[87.6 µM],28µM*,-8%[87.6 µM]
O=C(NCc1ccc(S(=O)(=O)N2CCOCC2)cc1)c1ccc(Cl)cc1O,·,·,i,·
c1cncc(COc2cc3c(cn2)NCCN(Cc2ccsc2)C3)c1,-17,-18%[87.6 µM],35µM*,2%[87.6 µM]
O=C(Cc1c[nH]c2ncc(-c3cccc(CO)c3)cc12)N1CCOCC1,-13,6%[87.6 µM],28µM*,1%[87.6 µM]
COc1ccc(-c2ccc3nnc(CNC(=O)c4ccoc4)n3n2)cc1,-8,35%,32µM*,9%
O=C1c2cc(N3CCOCC3)nc(-c3ccc(CO)cc3)c2CN1Cc1ccccc1,25,-7%[87.6 µM],i,5%[87.6 µM]
Cc1cc(C(=O)N[C@@H]2CN(c3ccncn3)C[C@H]2CN(C)C)no1,23,-2%,i,5%
CCc1cccc(NC(=O)Cn2c(-c3cccc(Cl)c3)nc(C)c(CCO)c2=O)c1,-5,-21%,i,1%
O=C1COc2ccc(C(=O)COC(=O)c3cc(Br)ccc3Cl)cc2N1,·,·,i,·
CN(C)C[C@@H]1CN(c2ccccn2)C[C@H]1NC(=O)Cn1c(=O)oc2ccccc21,19,13%,22µM*,4%
CCN(CC)c1ccc(C(=O)NCc2nnc3ccc(-c4ccc(C)cc4)nn23)cc1,-9,-2%,i,0%
